# From ChEMBL document CHEMBL3988442, “University of Dundee, Small-Polar-MMV Screening Library” (2021)
# The whole screen tested about 38,000 compounds, of which about 1,200 (3.2%) showed an effect of 50% or more. The median lay at about -58%. What follows is part of a selection rich in strong results, with near analogues and random picks from the rest.
# Tested on: Plasmodium falciparum
# Assay: Calibr Malaria Delayed Death Assay SOP
# Assay type: functional, organism-based
# Parameters: scale not given: in the data most compounds retested in dose-response had high values
# Conditions: concentration 4.99e-06 (unit not given; other assays of the set use mol/L)
row,Compound,Percent Effect [%]
1,Cn1cc(CNCCNC(=O)Cc2ccccc2)c(-c2cccnc2)n1,7.378
2,CCN(CC)c1ncnc2c1CCN(c1ccc(C)nn1)CC2,-148.5
3,O=C(O)CCc1nc2nccc(-c3ccc(F)cc3)n2n1,-150.8
4,CCN1CCN(S(=O)(=O)c2cc(C)c(C)cc2Br)CC1,25.52
5,COc1ncc(C2(O)CCN(Cc3cc(F)cc(F)c3)CC2)c(OC)n1,-99.52
6,CC(C)Oc1ncnc2c1CCN(Cc1ccc(F)cc1)CC2.O=C(O)C(F)(F)F,69.87
7,Cc1cncc(C2CCCN(C(=O)c3cn(C)nc3C)C2)n1 (stereo not given),-35.12
8,CN(CC1CC1)C(=O)CN(Cc1cccc(O)c1)C1CCC(O)CC1 (stereo not given),-102.5
9,CN1C(Cn2cccn2)C[C@@H]2CN(Cc3nccs3)CC[C@@H]21 (stereo not given in full),-108.4
10,O=C(O)C(F)(F)F.O=C(O)C(F)(F)F.c1cnc(N2CCCC3(CCN(CC4CC4)C3)C2)nc1 (stereo not given),59.09
11,NC(=O)N1Cc2nccn2CC(Cn2ncccc2=O)C1 (stereo not given),-152.6
12,O=C(O)C(F)(F)F.O=C(O)C(F)(F)F.c1cnc(N2CCC3(CCN(CC4CCOCC4)CC3)C2)nc1,-33.73
13,COc1ccc(NC(=O)c2cc3c([nH]c2=O)CCCC3=O)c(OC)c1,-49.85
14,c1ccc(CNc2ncc(CN3CCCN4CCC[C@H]4C3)cn2)cc1,-75.33
15,COC(=O)[C@@H]1Cc2[nH]cnc2CN1Cc1cc2ccccc2o1,-36.16
16,O=S(=O)(Cc1ccccc1Cl)NCCCN1CCCC1,78.29
17,CC(C)c1cc(NC(=O)c2ccc(C(=O)NC(C)(C)C)cc2)[nH]n1,62.94
18,O=C(O)C(F)(F)F.O=C(c1ccccn1)N1CCC2(CC1)COC(COCC1CCCC1)C2 (stereo not given),-17.9
19,Cc1cccc(CNCC2COC3(CCCC3)O2)c1C (stereo not given),-41.87
20,COCCN(C/C=C/c1ccccc1)Cc1ccccn1,20.8
21,Cn1c(-c2cc3n(n2)CCCN(CC(=O)O)C3)nc2ccccc21,-285
22,COc1cccc(CN2CC(O)CN(C(=O)C(C)(C)C)CC2=O)c1OC (stereo not given),-124
23,CC(C)N1CCCCC1CCn1cnc2cc(C(F)(F)F)ccc2c1=O (stereo not given),-97.47
24,Cc1noc(C)c1CN1CCC2(CCN(Cc3cccc(F)c3)CC2)C1.O=C(O)C(F)(F)F.O=C(O)C(F)(F)F,66.34
25,Cc1csc([C@H]2C[C@H]3CN(Cc4cc(C)on4)CC[C@@H]3O2)n1.O=C(O)C(F)(F)F,-119
26,Cc1[nH]c(=O)[nH]c(=O)c1CN1CCCC(CCc2ccc(F)cc2F)C1 (stereo not given),49.97
27,Cl.N[C@@H](Cc1ccccc1)c1nnc(S(=O)(=O)Cc2ccc(Cl)cc2)o1,-112.8
28,CN1CCC(C2CCN(Cc3cccc(-n4cccn4)c3)CC2)C1 (stereo not given),85
29,CN(C)c1ncc(NC(=O)c2ccccc2C(F)(F)F)cn1,-13.75
30,COCCN(CC1CCCN(C2Cc3ccccc3C2)C1)C(=O)CSC (stereo not given),-1.59
